# Measurements taken from the supplement of paper PMC10646978.
# ± gives the standard deviation.
# Legend:
# Conditions in all cases: modulator concentration 10 µM
# [1] = tested on: RAW-Dual (murine macrophage reporter line); test: NF-kB reporter (SEAP) activity fold change vs agonist alone; higher = enhanced NF-kB activity
# In short: (§1)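 RAW-Dual murine macrophage reporter cells were seeded at 50 000 per well in 384-well plates and pre-incubated 1 hour at 37 °C with compound pin-transferred to 10 μM final. After 1 hour, a PRR agonist was added and cells incubated overnight. Supernatant NF-κB (SEAP, QUANTI-Blue, 620 nm absorbance) and IRF (Lucia luciferase, QUANTI-Luc, luminescence) signals were divided by the mean agonist-only control on the same plate to give fold change. Two replicate plates were averaged, with errors by propagation.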
# [2] = tested on: RAW-Dual (murine macrophage reporter line); test: IRF reporter (Lucia luciferase) activity fold change vs agonist alone; higher = enhanced IRF activity
# In short: as §1
# [3] = tested on: RAW-Dual (murine macrophage reporter line); test: viability score (confluency relative to resting cells, overnight) (fraction); higher = more viable, active = viable (0.7 or more)
# In short: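 Overnight exposure to 10 μM final compound was carried out on RAW-Dual macrophages in 384-well plates. IncuCyte software generated two confluency masks over all wells imaged with IncuCyte. The viability score gives confluency in relation to resting cells. A compound met the cutoff if each mask exceeded 70% of resting cells.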
# [4] = agonist: CpG ODN 1826 0.5 ug/mL
SMILES,"NF-kB reporter [1, 4]",NF-kB reporter ([1]; agonist: LPS 0.1 ug/mL),NF-kB reporter ([1]; agonist: MPLA […]),IRF reporter ([2]; agonist: 3'3'-cGAMP 10 ug/mL),IRF reporter ([2]; agonist: LPS 0.1 ug/mL),IRF reporter ([2]; agonist: MPLA […]),viability score [3]
CC(=NNC(=O)COc1ccc(Cl)cc1[N+](=O)[O-])c1cccc(Br)c1,0.961 ± 0.091,1.11 ± 0.064,0.89 ± 0.053,0.983 ± 0.032,1.47 ± 0.22,1.19 ± 0.22,1 (active)
CNCC[C@H](Oc1cccc2ccccc12)c1cccs1.Cl,0.377 ± 0.037,0.925 ± 0.1,1.29 ± 0.069,1.41 ± 0.1,1.16 ± 0.18,1.24 ± 0.31,0.323 (inactive)
Cc1ccc(-n2c(C)cc(C=NNC(=O)CN3CCOCC3)c2C)c(C)c1,0.928 ± 0.084,1.11 ± 0.1,1.09 ± 0.097,0.822 ± 0.024,1.09 ± 0.19,1.07 ± 0.082,1 (active)
COc1ccc([C@@H]2Sc3ccccc3N(CCN(C)C)C(=O)[C@@H]2OC(C)=O)cc1.Cl,0.958 ± 0.074,1.02 ± 0.053,1.21 ± 0.064,0.969 ± 0.15,0.997 ± 0.11,1.05 ± 0.1,0.985 (active)
Oc1ccc(-c2cnc(-c3ccc(O)cc3)nc2)cc1,0.924 ± 0.22,0.965 ± 0.091,1.42 ± 0.1,0.347 ± 0.017,0.555 ± 0.08,0.591 ± 0.16,0.927 (active)
CCCCCCc1cc2cc(-c3nc(-c4ccc(Oc5ccccc5)cc4)cs3)c(=O)oc2cc1O,0.962 ± 0.096,1.04 ± 0.085,0.946 ± 0.068,0.873 ± 0.024,1.42 ± 0.22,1.12 ± 0.29,1.01 (active)
CN1CCN(c2ccc(C(=O)Nc3n[nH]c4ccc(Cc5cc(F)cc(F)c5)cc34)c(NC3CCOCC3)c2)CC1,0.971 ± 0.043,1.21 ± 0.097,1.87 ± 0.11,0.129 ± 0.0061,0.482 ± 0.14,0.465 ± 0.13,0.947 (active)
O=C(NCCN1CCN(c2ccc(F)cc2)CC1)c1ccno1,1.04 ± 0.1,0.965 ± 0.077,0.991 ± 0.026,0.982 ± 0.059,0.968 ± 0.072,0.929 ± 0.14,0.999 (active)
O=C(Cc1ccc(F)cc1F)N1CCC(n2c(=O)[nH]c3ccccc3c2=O)CC1,1.01 ± 0.06,1.15 ± 0.088,0.997 ± 0.026,0.878 ± 0.033,1.07 ± 0.061,1.03 ± 0.12,1 (active)
